# Screening results: PubChem BioAssay, National Center for Advancing Translational Sciences (NCATS)
# Rows were chosen to be rich in hits. Some 5.3% of all compounds tested hit in one or more screens of this group.
# ALOX12 inhib: 12-hLO (ALOX12) enzyme inhibition | P18054 | purified 12-hLO, xylenol orange hydroperoxide absorbance | Potency, µM (doses to about 57.1 µM), usual class: inhibitors | hit rate 0.12% among 150,000; note: nearly all actives have a fitted effect of over 55% in size
#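 Hydroperoxide output read as Fe(III)-xylenol orange absorbance, 573-to-405 nm ratio, after 30 min reaction with 40 uM arachidonic acid. Enzyme: 150 nM purified human 12hLO, 15 min compound preincubation; 25 mM Hepes pH 7.0, room temperature.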
# IMPase Li cell: cell-permeable IMPase inhibitors with lithium potentiation. CHO-M1 cells, IP1 TR-FRET (IP-One), carbachol + lithium. Potency, µM (series often up to 59.4 µM), usual class: inhibitors. hit rate 0.35% among 210,000;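 note: IP1 builds up when IMPase is blocked and the TR-FRET signal falls; nearly all actives have a fitted effect of over 50% in size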
#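 CHO cells stably expressing M1 receptor (2000/well) were cultured 16–30 h, then exposed to compounds with a small lithium addition for 30 min at 37C. IP1 was measured by TR-FRET competition; AC50 from Hill fits.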
# 15-hLO-2 inh: 15-hLO-2 (ALOX15B) enzyme inhibition | AID 881 | O15296 | purified 15hLO-2, xylenol orange hydroperoxide absorbance | hit rate 0.56% among 110,000 | Potency, µM (series often up to 57.1 µM), most hits filed as inhibitors; note: nearly all actives have a fitted effect of over 60% in size
#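 Enzyme 50 nM, AA 45 uM, 25 mM Hepes pH 7.5 + 0.01% Triton X-100; cpd preinc 15 min RT, rxn 90 min RT; stop/detect with 200 uM XO + 300 uM Fe(II) in 50 mM H2SO4, 30 min; A573/A405.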
# PNC assembly inh: perinucleolar compartment assembly inhibition; AID 2417; activity change (PNC), negative = inhibition, % at 10 µM; hit rate 3.1% among 140,000; PC3M PTB-GFP, PNC prevalence imaging, 16 h; hits give low values;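 active = readout at or below -70, meaning at least 70% loss of cells showing the perinucleolar compartment, a nuclear body marking cancer cells; inconclusive = readout between -30 and a set limit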
#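 Compounds are pinned in duplicate onto adhered PC3M cells stably expressing GFP-tagged PTB and incubated 16 h at 37 C. Cells are then fixed, nuclei stained with Hoechst, and PNC-positive cells counted.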
# IMPase inh: cell-permeable inhibitors of inositol monophosphatase (IMPase); CHO-M1 cells, IP1 accumulation, HTRF TR-FRET ratio; 120,000 tested, under 10 active; inhibition (IP1 accumulation), % at 46.1 µM; AID 901; active = well fitted curve in the direction sought with a large enough effect in the signal ratio, not every such curve was filed as active; inconclusive = small, poorly fitted or top-dose-only effect, or a change in a side signal; inactive = no such curve, though single readings can be large or run the other way; the % refers to the signal ratio;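 note: cells stimulated with carbachol in lithium chloride buffer; higher means more IMPase inhibition seen as more IP1 and lower FRET ratio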
# Target sequence (P97697 whole entry, looked up): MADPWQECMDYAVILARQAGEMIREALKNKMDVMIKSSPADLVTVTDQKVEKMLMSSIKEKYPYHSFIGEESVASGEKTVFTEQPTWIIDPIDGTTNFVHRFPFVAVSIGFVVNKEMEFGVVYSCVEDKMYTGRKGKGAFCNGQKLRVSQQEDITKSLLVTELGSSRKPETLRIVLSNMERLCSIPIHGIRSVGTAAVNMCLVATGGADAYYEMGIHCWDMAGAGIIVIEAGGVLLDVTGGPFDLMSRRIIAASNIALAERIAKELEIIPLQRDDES
#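 CHO-M1 cells (CHO stably expressing M1 receptor), compound up to 46 uM final, stimulated with carbachol (50 uM as added) in buffer with 50mM LiCl, pH 7.4, 30 min at 37C. Cytosolic IP1 read by TR-FRET; AC50 from Hill fits.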
# HPGD block: blocks human HPGD enzyme activity; P15428; purified HPGD, NADH fluorescence kinetic, PGE2 substrate; Potency, µM, actives largely listed as inhibitors; hit rate 4.3% among 150,000; active = well fitted inhibition curve with a large enough effect, not every such curve was filed as active; inconclusive = small, poorly fitted or top-dose-only effect, or another doubt; inactive = no such curve, though single readings can be large or run the other way
# Target sequence (P15428 whole entry, looked up): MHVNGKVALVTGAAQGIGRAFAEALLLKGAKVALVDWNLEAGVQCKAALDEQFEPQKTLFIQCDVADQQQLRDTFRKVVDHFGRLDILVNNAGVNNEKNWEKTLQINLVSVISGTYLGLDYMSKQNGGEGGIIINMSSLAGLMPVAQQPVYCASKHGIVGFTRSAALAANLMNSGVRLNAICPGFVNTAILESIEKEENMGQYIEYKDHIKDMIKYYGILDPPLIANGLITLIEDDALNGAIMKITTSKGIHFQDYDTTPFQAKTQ
#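 NADH formation kinetics: reaction with 30 uM PGE2 and 1 mM NAD+ (final), 20 nM enzyme, Tris-HCl pH 8 with Tween 20, after 15 min compound preincubation at room temperature. Fluorescence change, last versus first of five reads.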
# A number is an active result; 0 = inactive; ? = inconclusive; - = no result shown; [ ] = remark or other dose. Unless noted, calls come from the whole dose curve; as a rule, active = well fitted curve in the direction sought with a large enough effect; inconclusive = small, poorly fitted or top-dose-only effect, or another doubt; inactive = no such curve, though single readings can be large; an effect the other way counts as inactive or inconclusive.
SMILES,ALOX12 inhib,IMPase Li cell,15-hLO-2 inh,PNC assembly inh,IMPase inh,HPGD block
CC(C)CNC(=O)CCCc1c[nH]c2ccccc12,0,0,0,0,0,14.1µM
CSc1nc2ccc(S(=O)(=O)NC3CCCCC3)cc2s1,0,0,0,0,0,15.8µM
Cc1cccc(N2CCN(C(=O)c3ccc(NC(=O)C4CCCO4)cc3)CC2C)c1 (stereo not drawn),0,0,0,0,0,0
CC(=O)Nc1ccc(C(=O)Nc2cc(C(F)(F)F)ccc2-n2cnc3ccccc32)cc1,0,0,-,0,-,14.1µM
O=C(NCc1cccnc1)c1cccs1,-,0,-,-,-,-
CCOC(=O)c1c(NC(=O)COc2ccc(Cl)cc2C)sc(C(C)=O)c1C,-,-,-,-,0,-
Cc1ccc(-c2cc(C(=O)N3CCOCC3)c3ccccc3n2)cc1,0,0,0[11.4 µM],-98,0[1.84 µM],?
CCOc1ccc(S(=O)(=O)N(C)c2ccc(OCC(=O)NCC3CCCO3)cc2)cc1 (stereo not drawn),-,0,-,-,-,-
O=C(NC(=S)Nc1ccc(N2CCCC2)cc1)c1ccccc1[N+](=O)[O-],0,0,-,-83.0,-,0
CCOCCCn1c(=N)c(C(=O)NCc2cccnc2)cc2c(=O)n3ccccc3nc21,-,-,-,-,0,-
NC(=O)C1C(c2ccccc2)=C1c1ccccc1,0,0,0,-126.5,0,0
Cc1cc(C(F)(F)F)c2c(=O)[nH]c(=O)n(Cc3ccccc3)c2n1,0,0,0,0,0,10µM
Cc1nn(Cc2c(Cl)cccc2Cl)c(C)c1NC(=O)c1cc(C(C)C)on1,0,0,0,-101.7,0,0
CCOC(=O)c1[nH]c2ccccc2c1NC(=O)Nc1ccc(OC)cc1,0,0,0,0,0,?
CCOc1ccc(CNC(=O)C(CC)n2nc(C)n3c(cc4occc43)c2=O)cc1OC (stereo not drawn),0,0,0,-89,0,0
Cc1ccc(SCCNC(=O)c2ccccc2)cc1,0,0,0,?,0,16µM
COc1ccccc1CNC(=O)C1COc2ccccc2O1 (stereo not drawn),0,0,0,0,0,15.8µM
CCN(CC)C(=O)c1ccc(COc2ccccc2Cl)cc1,0,0,0,?,0,0.355µM
Cc1cc(C)cc(NC(=O)Cn2cc(C(=O)c3cccs3)c3ccccc32)c1,-,-,-,-,0,-
O=C1NC2=C(CCc3ccccc32)C(c2ccccc2)N1 (stereo not drawn),0,0,-,-113.4,-,?
CCN(CC)C(=O)Oc1ccc2ccccc2c1Br,-,0,-,-,-,-
CC(C(=O)NCCC1=CCCCC1)c1ccc([N+](=O)[O-])cc1 (stereo not drawn),-,0,-,-,-,-
COC(=O)c1cc2c(-c3ccccc3)c(C)c3ccccn3c-2c1C(=O)OC,0,0,0,0,?,0
C[C@H]1Cc2c(COc3ccccc3)nc3c(c2CO1)CN(C(=O)C1CCCCC1)CC3,0[11.4 µM],0,-,-,-,0
CN1C(=O)N(C)C2=NNC=NC2(O)C1=O (stereo not drawn),-,0,-,-,-,?
SMILES,ALOX12 inhib,IMPase Li cell,15-hLO-2 inh,PNC assembly inh,IMPase inh,HPGD block
CC1Cc2ccccc2N1S(=O)(=O)c1cccc(C(=O)N2CCN(c3ncccn3)CC2)c1 (stereo not drawn),-,0,-,-,-,-
CSc1cnc2c(N)nc(N(C)C)nc2n1,0,0,-,0,-,0
Cc1ccc(CNC(=O)c2ccc(Br)o2)cc1,0,0,0,0,0,3.16µM
O=C1CC(N2CCOCC2)C(=O)N1c1ccccc1Cl (stereo not drawn),0,0,0,-94,0,0
N=C1C(c2nc3ccccc3c(=O)[nH]2)=C(O)CN1CCc1ccccc1,0,11µM,0,0,0,?
CC(=O)N1CC=CC1(CC(C)C)C(=O)NCCc1c[nH]c2ccccc12 (stereo not drawn),0,0,0,-88.2,-,0
COc1ccc(-c2cc(OC)c3c(C)oc(C)c3c(=O)c2)cc1OC,?,0,0,0,0,28µM
CCOC(=O)C1CCCN(c2ncnc3c2cnn3-c2cccc(C)c2)C1 (stereo not drawn),0,0,0,0,0,0
O=C(COC(=O)C1(c2ccc(F)cc2)CCCC1)N1CCc2ccccc21,0,0,-,-109,-,0
